This is an account of results in PubChem BioAssay AID504652 (National Center for Advancing Translational Sciences (NCATS), 2011).

In all, about 360,000 compounds went through this assay and about 11,000 (3.1%) were called active. The list comes from a sample in which actives are over-represented; it also holds similar structures and randomly drawn compounds. Values without a mark were called inactive. No stated cut-off is given here; in the data, active means activity change below about -30%; inactive means the rest.
On the % scale 0 is the no-effect control and ±100 the full control effect.

D(1A) dopamine receptor (Homo sapiens), sequence (P21728 whole entry, looked up): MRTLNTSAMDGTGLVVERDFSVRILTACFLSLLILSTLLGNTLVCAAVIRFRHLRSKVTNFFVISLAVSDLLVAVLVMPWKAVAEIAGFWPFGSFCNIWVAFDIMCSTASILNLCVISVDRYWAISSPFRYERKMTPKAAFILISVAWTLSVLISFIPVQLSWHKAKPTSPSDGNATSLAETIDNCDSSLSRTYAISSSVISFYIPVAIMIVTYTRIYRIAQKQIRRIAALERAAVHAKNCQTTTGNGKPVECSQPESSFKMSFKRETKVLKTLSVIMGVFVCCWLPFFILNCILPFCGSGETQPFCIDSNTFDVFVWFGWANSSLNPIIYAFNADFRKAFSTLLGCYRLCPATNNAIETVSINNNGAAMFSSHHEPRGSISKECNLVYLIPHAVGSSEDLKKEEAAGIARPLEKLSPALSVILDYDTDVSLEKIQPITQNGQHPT

The target in this test is D(1A) dopamine receptor (Homo sapiens) (UniProt P21728). The test is described as follows: Antagonist of Human D 1 Dopamine Receptor: qHTS. As to conditions: HEK293 TREx D1 cells, calcium flux, dopamine EC80; at 10 µM; hits give low values. Put shortly:
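Calcium flux readout: force-coupled, inducible Hek293 Trex D1 line, cells induced overnight at 30 C with tetracycline, dye-loaded 30–90 min at RT. Antagonism scored against EC80 dopamine challenge given 180 s after compound.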
(In qHTS, concentration-response curves come from the screen itself.)
For the compound `Cc1ccccc1OCc1nc2c3cnn(-c4ccccc4F)c3ncn2n1`, the activity change, negative = inhibition was 3.88%.
For the compound `CN(C)CCOC(=O)C(c1ccccc1)C1(O)CCCC1` (stereo not drawn), the activity change, negative = inhibition is -42.6% (active).
To `O=C(CN1CCc2cc3c(cc2C1)OCCCO3)Nc1ccccc1` belongs -19.4%; to `CCc1ccccc1N1CC(c2nc3ccccc3n2CCCCOc2ccccc2)CC1=O` (stereo not drawn), -13.7%; to `O=C(CCc1nc(CN2CCN(S(=O)(=O)c3ccc(F)cc3)CC2)no1)N1CCCCC1`, 11.3%.
To `COc1ccc(Nc2ncnc3sc(C)cc23)cc1` belongs -13.7%.
To `OCc1cnc(SCc2ccc(F)cc2)n1Cc1ccc(F)cc1` belongs -1.85%; to `N#C/C(=C\N1CCOCC1)S(=O)(=O)c1ccc(Cl)cc1`, -41.8% (active); to `COC(=O)c1ccc(NC(=O)c2cnn(-c3ccc(Cl)cc3)c2C2CCN(C(=O)OC(C)(C)C)CC2)cc1`, 8.43%.
Turning to `COc1ccc(Cn2c(C(=O)O)c(CNCc3cccc(OC)c3)c3ccc(C)cc32)cc1`, the activity change, negative = inhibition is 8.54%.
The same measure for `O=C(c1ccc(-c2ccccc2)cc1)C1CCCN(C(=O)c2cncs2)C1` (stereo not drawn): -2.69%; for `COc1cc(/C=N/O)ccc1OCc1ccc([N+](=O)[O-])cc1`: -35.1% (active).
As to `CCOc1cc(C2C(C(=O)OC)=CN(C3CCCC3)C=C2C(=O)OC)cc(Br)c1O`, the activity change, negative = inhibition was -30.9% (active).
On to `NS(=O)(=O)c1ccc2nc(NC(=O)CS(=O)(=O)c3ccc(F)cc3)sc2c1`, for which the activity change, negative = inhibition was 3.05%.
As for `COc1ccc(C(=O)C2CCCN(Cc3cccn3-c3ccccn3)C2)c(C)c1` (stereo not drawn), the activity change, negative = inhibition is -34.5% (active).
To `CN(C)CCCNC(=S)N1CCC(c2nc3ccccc3[nH]2)CC1` belongs 7.97%; to `c1ccc(-c2csc(N3CCc4ccccc4C3)n2)cc1`, 4.74%.
The same measure for `CN(C)c1ccc(C=NCCc2ccc(S(N)(=O)=O)cc2)cc1`: 0.508%.
As for `O=C(Nc1cc(Cl)cc(Cl)c1)c1ccc2c(c1)N(Cc1cccc(Cl)c1)C(=O)c1ccccc1S2=O` (stereo not drawn), the activity change, negative = inhibition is -24%.
The same measure for `CCCC(=O)Nc1cc2nn(-c3ccccc3)nc2cc1C`: -6.53%.
Turning to `NCCCC[C@@H]1NC(=O)[C@H](CCC(=O)O)NC(=O)c2cc([N+](=O)[O-])cc(I)c2NCC[C@@H](C(N)=O)NC1=O`, the activity change, negative = inhibition was -2.74%.
To `COc1cccc(CN2CCc3nc(SCC(=O)Nc4ccccc4)[nH]c(=O)c3C2)c1` belongs 3.64%; to `O=C(NCc1ccco1)c1sc2cccc(F)c2c1Cl`, -46.1% (active); to `CCCOc1ccc(C2c3c(-c4ccccc4O)n[nH]c3C(=O)N2Cc2cccnc2)cc1` (stereo not drawn), 27.7%.
The same measure for `O=C(NC1(C(F)(F)F)N=C(c2ccccc2)N(C2CCCCC2)C1=O)c1ccccc1F` (stereo not drawn): -5.87%; for `COC(=O)c1nc(NC(=O)c2ccc(C(C)(C)C)cc2)n[nH]1`: -14.1%.
In the case of `O=C(CCSCc1cccc(F)c1)NCc1ccccc1`, the activity change, negative = inhibition was -0.666%.
To `O=C(Nc1c2c(nn1-c1cccc(Cl)c1)CS(=O)(=O)C2)c1cccs1` belongs -16.2%; to `Cc1n[nH]c(C)c1S(=O)(=O)N1CCCC(C(=O)NCC2COc3ccccc3O2)C1` (stereo not drawn), 4.33%.
With `CC(=O)c1ccc(NC(c2ccc(F)cc2)c2nnc(-c3ccccc3)o2)cc1` (stereo not drawn), the activity change, negative = inhibition is -24.1%.
The same measure for `C[C@H](NC(=O)c1nc[nH]c1C(=O)NCC(=O)OC(C)(C)C)C(=O)OCc1ccccc1`: -24.2%; for `CCOc1ccc(S(=O)(=O)N(CC(=O)NCCSCc2ccc(C)cc2)c2ccccc2)cc1`: -1.46%; for `O=S(=O)(NC1CCCCC1)c1ccc(F)c2ccccc12`: -32.8% (active).
The same measure for `CCc1ccccc1N1C(=O)CN(S(=O)(=O)CC)CC1(C)C(=O)NC1CCCCC1` (stereo not drawn): -10.1%; for `CC1=C(C(=O)Nc2ccccc2Cl)C(c2cccs2)n2ncnc2N1` (stereo not drawn): 4.21%; for `CC(NC(=S)Nc1ccccc1)C1COc2ccccc2O1` (stereo not drawn): -14.2%.
The same measure for `CCOC(=O)N1CCN(S(=O)(=O)c2ccc(Br)cc2)CC1`: -1.63%.
As for `COc1cc(C(CC(=O)NCCC(C)C)N2Cc3ccccc3C2=O)cc(OC)c1OC` (stereo not drawn), the activity change, negative = inhibition was -5.18%.
To `Cc1cccc(NC(=O)N2CCC(CN3CCc4ccccc4C3)CC2)c1C` belongs 3.23%.
To `CC(Nc1nc(N2CCOCC2)nc2ccccc12)c1ccccc1` (stereo not drawn) belongs -48.3% (active); to `CCOCCc1nn2c(=O)cc(COC(=O)CNC(=O)c3ccc(C(C)(C)C)cc3)nc2s1`, -0.812%.
To `COc1ccccc1-c1cc2nc(C)c(CCC(=O)NC3CCCCC3)c(C)n2n1` belongs 2.22%; to `Cn1c(Nc2ccccc2)cc(=O)n(C)c1=O`, 4.71%.
`C[C@H](NC(=O)C1CC(=O)N(c2ccc3c(c2)OCCO3)C1)C(=O)N1CCC(C(=O)O)CC1` (stereo partly drawn): the activity change, negative = inhibition is 9.3%.
The same measure for `O=C(NCCCN1CCCC1=O)c1cccc(S(=O)(=O)NCc2ccccc2)c1`: -24.9%.
The same measure for `CCC(C(=O)Nc1cccc(-c2nc3cccnc3s2)c1C)c1ccccc1` (stereo not drawn): -4.82%; for `COc1ccccc1CNS(=O)(=O)c1cc2c3c(c1)CCC(=O)N3CCC2`: -53% (active).
Regarding `Cc1ccc(-n2ncc3c(NCCCn4ccnc4)ncnc32)cc1Cl`, the activity change, negative = inhibition was -30.7% (active).
To `Cc1cc(C)cc(NS(=O)(=O)c2ccc3[nH]cc(C(=O)N4CCCCC4)c(=O)c3c2)c1` belongs -3.92%; to `O=C(O)c1ccc(Cn2c(SCc3ccc(F)cc3)nc3ccncc32)cc1`, 11.2%; to `CCOC(=O)c1ccc(NC(=O)C2CC(=O)Nc3nc4ccccc4n32)cc1` (stereo not drawn), 2.09%.
As for `O=C(Nc1ccc(C(=O)OCc2cc(=O)n3nc(C4CC4)sc3n2)cc1)c1ccc(F)cc1`, the activity change, negative = inhibition is 4.99%.
The same measure for `Cc1ccc2oc(=O)c3cnn(CC(=O)N4CCN(c5cccc(Cl)c5)CC4)c3c2c1`: 4.75%; for `CCOc1ccc(NC(=O)C(=O)NCCc2csc3nc(-c4ccccc4F)nn23)cc1`: -3.3%; for `O=C(CC1NCCc2ccccc21)Nc1cccc(Cl)c1` (stereo not drawn): -31.7% (active).
To `O=C(Nc1ccc2c(c1)OCCO2)c1ccoc1` belongs 15.7%; to `COc1cc(Cl)c(C)cc1Nc1nnc(-n2nc(C)cc2C)c2ccccc12`, -5.89%.
The same measure for `CC(C)n1ncc2c(C(=O)Nc3ccc(CC#N)cc3)cc(C3CC3)nc21`: -2.28%; for `CCN(CC)c1nc(-c2ccccc2)cc(C(F)(F)F)c1C#N`: -72.6% (active); for `Cc1c(Cl)cccc1NC(=O)C1CCCN(C(=O)c2cnn(-c3ccccc3)c2-n2cccc2)C1` (stereo not drawn): 7.6%.
Turning to `CCN(CC)C(=O)CSc1nnc(-c2ccc(S(=O)(=O)NCc3ccccc3Cl)cc2)o1`, the activity change, negative = inhibition was -32.6% (active).
For `CC(C)C(=O)Nc1nc2c(s1)CC(C(C)(C)C)CC2` (stereo not drawn), the activity change, negative = inhibition is 7.11%.
To `Oc1ccccc1-c1nc(/C=C/c2ccc(F)cc2)no1` belongs 3.54%.
To `CCc1cc2c(-c3ccccc3)cc(=O)oc2c2c1OCN(Cc1ccc(C)cc1)C2` belongs -3.71%; to `COc1cc(CCC(=O)N2CCN(c3ccccc3Cl)CC2)cc(OC)c1OC`, -35% (active).
To `COc1ccc(NC(=O)CSc2nnc(-c3nnn(-c4ccc(F)cc4)c3C)o2)cc1` belongs -7.41%.
As for `CCCOn1c(-n2nc(C)cc2C)nc2ccccc2c1=O`, the activity change, negative = inhibition was -4.18%.
To `Cc1ccc(Cl)cc1N(C)C(=O)Cn1nc(Cc2cccnc2)c2ccccc2c1=O` belongs 10.4%; to `O=C(CSc1ncc(CO)n1Cc1ccc(F)cc1)NCc1ccco1`, -2.59%.
To `CC(C)(C)c1ccc(C(=O)NCC(c2ccc(Cl)cc2)N2CCOCC2)cc1` (stereo not drawn) belongs -13.3%.
Take `CCOC(=O)c1ccccc1NC(=O)c1nn(-c2ccc(OC)c(Cl)c2)c(=O)c2c1c1ccccc1n2C`: the activity change, negative = inhibition was 5.56%.
For the compound `COc1cc(OC)cc(C(=O)Nc2ccc3nc(Nc4cccc(C(F)(F)F)c4)cc(C)c3c2)c1`, the activity change, negative = inhibition was -9.91%.
Take `COc1ccc(C2=NC3(CCCCC3)N(CC(=O)Nc3ccc(C(C)C)cc3)C2=O)cc1`: the activity change, negative = inhibition was -5.42%.
The same measure for `COC(=O)COc1cccc2c(=O)n(CC(=O)NCCc3ccc(OC)c(OC)c3)ccc12`: 19.9%.
The same measure for `CC(=O)Cc1nsc(NC(=O)c2ccc(COc3ccc(C)cc3)o2)n1`: -39.7% (active); for `COc1ccc(OCC(=O)Nc2cccc(C(=O)OCc3cc(=O)n4nc(C)sc4n3)c2)cc1`: -3.25%; for `NC(=O)C1CCN(C(=O)c2cccc(NC(=O)c3nsc4ccccc34)c2)CC1`: 7.53%.
To `Cc1ccc(OCCSc2nc(C)c(Cc3ccccc3)c(=O)[nH]2)cc1` belongs -2.95%.
`COc1ccc(NC(=O)CCCN2C(=O)CCn3nc(-c4cn(C)c5ccccc45)cc32)cc1OC`: the activity change, negative = inhibition is 16%.
To `CCc1ccc(C(=O)CC2(O)C(=O)N(CCc3ccccc3)c3ccc(Br)cc32)cc1` (stereo not drawn) belongs 6.36%; to `CC1CCC(NC(=O)CNC(=O)c2ccc3ccccc3c2)CC1` (stereo not drawn), -16.3%; to `Cc1ccc(S(=O)(=O)N2[C@@H](c3cccc(Cl)c3)C(C(=O)O)=CC[C@H]2c2ccc(Cl)c(Cl)c2)cc1`, -17.8%.
To `CCn1cc(/C=C(\NC(=O)c2cc(OC)c(OC)c(OC)c2)C(=O)N2CCN(C)CC2)c2ccccc21` belongs 3.95%; to `O=C(CCl)Nc1ccc(Sc2ccc(NC(=O)CCl)cc2)cc1`, -33.1% (active).
To `COc1cc(NC(=O)CN2CCN(S(=O)(=O)c3ccc(Br)cc3)CC2)cc(OC)c1` belongs -5.38%.
`CCCNC(=O)C1CCC(Cn2c(=O)c3sccc3n(Cc3ccccc3F)c2=O)CC1` (stereo not drawn): the activity change, negative = inhibition was -11.6%.
The same measure for `Cc1cccc(NC(=O)c2cc3c(C)nn(-c4ccccc4)c3s2)c1`: 1.08%.
The same measure for `COc1ccc(OCC(=O)OCCN(C)C)cc1`: -9.23%.
